# Measured values: the supplement of paper PMC8728848
# Shown is part of a subset that was picked to be rich in the strongest signals.
# B1: Gz-CVNH (Gibberella zeae) (protein)
# chain: MGSSHHHHHHSSGLVPRGSHMGNFHESSNNIWLEDGHILHAECGNGEGDYVESTLDLDYYIGNDDGSFSWGGENFSGSASNITLDIEGDDNIPVLRAELNPMDGDPVEANVNLSERIGNDCGTLIFLA
# What was measured:
# Experiment in all cases: glycan array binding signal (z-score within array); higher = stronger binding
# Conditions in all cases: glycan notation: IUPAC condensed, linker removed
# [1] = biological target: Fuc(a1-2)Gal(b1-4)GlcNAc
# In short: (§1)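 Glycan array data were curated from 3228 arrays in the Consortium for Functional Glycomics database and kept only where the protein sequence was available. Glycan names were converted to IUPAC-condensed notation, and columns mapping to the same glycan were averaged. The binding signal is a within-array Z-score, averaged across arrays of the same protein sequence at different concentrations or buffers and across linkers. Negative Z-scores can be read as non-binding.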
# [2] = biological target: Fuc(a1-2)Gal(b1-4)GlcNAc(b1-2)[Fuc(a1-2)Gal(b1-4)GlcNAc(b1-4)]Man(a1-3)[Fuc(a1-2)Gal(b1-4)GlcNAc(b1-2)Man(a1-6)]Man(b1-4)GlcNAc(b1-4)GlcNAc
# In short: as §1
# [3] = biological target: Fuc(a1-2)[Gal(a1-3)]Gal(b1-4)[Fuc(a1-3)]Glc
# In short: as §1
# [4] = biological target: Fuc(a1-2)[GalNAc(a1-3)]Gal(b1-3)GlcNAc(b1-2)Man(a1-3)[Fuc(a1-2)[GalNAc(a1-3)]Gal(b1-3)GlcNAc(b1-2)Man(a1-6)]Man(b1-4)GlcNAc(b1-4)GlcNAc
# In short: as §1
# [5] = biological target: Fuc(a1-3)[Gal(b1-4)]GlcNAc
# In short: as §1
# [6] = biological target: Fuc(a1-3)[Gal(b1-4)]GlcNAc(b1-3)Gal(b1-3)[Fuc(a1-4)]GlcNAc
# In short: as §1
# [7] = biological target: Gal(a1-3)[Gal(a1-4)]Gal(b1-4)GlcNAc
# In short: as §1
# [8] = biological target: Gal(a1-6)Glc
# In short: as §1
# [9] = biological target: Gal(b1-3)GlcNAc(b1-2)[Gal(b1-3)GlcNAc(b1-6)]Man(a1-6)[Gal(b1-3)GlcNAc(b1-2)Man(a1-3)]Man(b1-4)GlcNAc(b1-4)GlcNAc
# In short: as §1
# [10] = biological target: Gal(b1-4)GlcNAc(b1-2)[Gal(b1-4)GlcNAc(b1-6)]Man(a1-6)[Gal(b1-4)GlcNAc(b1-2)Man(a1-3)]Man(b1-4)GlcNAc(b1-4)GlcNAc
# In short: as §1
# [11] = biological target: Gal(b1-4)GlcNAc(b1-3)Gal(b1-4)Glc
# In short: as §1
# [12] = biological target: Gal(b1-4)GlcNAc(b1-3)Gal(b1-4)[Fuc(a1-3)]GlcNAc(b1-3)Gal(b1-4)[Fuc(a1-3)]GlcNAc
# In short: as §1
# [13] = biological target: Gal3S(b1-4)GlcNAc
# In short: as §1
# [14] = biological target: Gal3S(b1-4)[Fuc(a1-3)]Glc6S
# In short: as §1
# [15] = biological target: GalNAc(b1-3)Gal
# In short: as §1
# [16] = biological target: GalNAc(b1-3)Gal(a1-4)Gal(b1-4)GlcNAc(b1-3)Gal(b1-4)Glc
# In short: as §1
# [17] = biological target: GlcNAc(a1-4)Gal(b1-4)GlcNAc(b1-3)Gal(b1-4)GlcNAc(b1-3)Gal(b1-4)GlcNAc
# In short: as §1
# [18] = biological target: GlcNAc(b1-2)Man(a1-3)[GlcNAc(b1-2)Man(a1-6)]Man(b1-4)GlcNAc(b1-4)GlcNAc
# In short: as §1
# [19] = biological target: GlcNAc(b1-2)[GlcNAc(b1-4)]Man(a1-3)[GlcNAc(b1-4)][GlcNAc(b1-2)[GlcNAc(b1-6)]Man(a1-6)]Man(b1-4)GlcNAc(b1-4)GlcNAc
# In short: as §1
# [20] = biological target: GlcNAc(b1-3)Gal(b1-4)GlcNAc(b1-3)Gal(b1-4)GlcNAc
# In short: as §1
# [21] = biological target: Kdn(a2-3)Gal(b1-3)GalNAc
# In short: as §1
# [22] = biological target: Kdn(a2-3)Gal(b1-4)GlcNAc
# In short: as §1
# [23] = biological target: Man(a1-2)Man(a1-2)Man(a1-3)Man
# In short: as §1
# [24] = biological target: Man(a1-2)Man(a1-2)Man(a1-6)[Man(a1-3)]Man
# In short: as §1
# [25] = biological target: Man(a1-2)Man(a1-3)[Man(a1-2)Man(a1-6)]Man
# In short: as §1
# [26] = biological target: Man(a1-2)Man(a1-3)[Man(a1-2)Man(a1-6)]Man(a1-6)[Man(a1-2)Man(a1-2)Man(a1-3)]Man
# In short: as §1
# [27] = biological target: Man(a1-2)Man(a1-3)[Man(a1-2)Man(a1-6)]Man(a1-6)[Man(a1-2)Man(a1-2)Man(a1-3)]Man(b1-4)GlcNAc(b1-4)GlcNAc
# In short: as §1
# [28] = biological target: Man(a1-2)Man(a1-3)[Man(a1-6)]Man(a1-6)[Man(a1-2)Man(a1-3)]Man(b1-4)GlcNAc(b1-4)GlcNAc
# In short: as §1
# [29] = biological target: Man(a1-2)Man(a1-6)[Man(a1-3)]Man(a1-6)[Man(a1-2)Man(a1-2)Man(a1-3)]Man
# In short: as §1
# [30] = biological target: Man(a1-2)Man(a1-6)[Man(a1-3)]Man(a1-6)[Man(a1-2)Man(a1-2)Man(a1-3)]Man(b1-4)GlcNAc(b1-4)GlcNAc
# In short: as §1
# [31] = biological target: Man(a1-3)[Man(a1-6)]Man(a1-6)[Man(a1-2)Man(a1-3)]Man(b1-4)GlcNAc(b1-4)GlcNAc
# In short: as §1
# [32] = biological target: Man(a1-3)[Man(a1-6)]Man(b1-4)GlcNAc(b1-4)GlcNAc
# In short: as §1
# [33] = biological target: Neu5Ac(a2-3)Gal(b1-3)[Fuc(a1-4)]GlcNAc(b1-3)Gal(b1-3)[Fuc(a1-4)]GlcNAc
# In short: as §1
# [34] = biological target: Neu5Ac(a2-3)Gal(b1-4)GlcNAc(b1-6)[Gal(b1-3)]GalNAc
# In short: as §1
# [35] = biological target: Neu5Ac(a2-6)Gal(b1-4)GlcNAc(b1-2)Man(a1-3)[GlcNAc(b1-2)Man(b1-4)GlcNAc(b1-2)Man(a1-6)]Man(b1-4)GlcNAc(b1-4)GlcNAc
# In short: as §1
# [36] = biological target: Neu5Ac(a2-6)GlcNAc(b1-4)GlcNAc(b1-4)GlcNAc
# In short: as §1
# [37] = biological target: Neu5Ac(a2-8)Neu5Ac(a2-3)Gal(b1-3)GalNAc(b1-4)[Neu5Ac(a2-8)Neu5Ac(a2-3)]Gal(b1-4)Glc
# In short: as §1
# [38] = biological target: Neu5Ac(a2-8)Neu5Ac(a2-8)Neu5Ac(a2-3)Gal(b1-4)Glc
# In short: as §1
# [39] = biological target: Neu5Ac(a2-8)Neu5Ac(a2-8)Neu5Ac(a2-8)Neu5Ac(a2-3)[GalNAc(b1-4)]Gal(b1-4)Glc
# In short: as §1
# [40] = biological target: Neu5Ac(b2-6)GalNAc
# In short: as §1
# [41] = biological target: Neu5Gc(a2-3)Gal(b1-3)[Fuc(a1-4)]GlcNAc
# In short: as §1
# [42] = biological target: Neu5Gc(a2-3)Gal(b1-4)Glc
# In short: as §1
binder,measurement,setting,value
B1,glycan array binding signal (z-score),[1],-0.133
same,glycan array binding signal (z-score),[2],-0.106
same,glycan array binding signal (z-score),[3],-0.109
same,glycan array binding signal (z-score),[4],-0.121
same,glycan array binding signal (z-score),[5],-0.14
same,glycan array binding signal (z-score),[6],-0.114
same,glycan array binding signal (z-score),[7],-0.135
same,glycan array binding signal (z-score),[8],-0.128
same,glycan array binding signal (z-score),[9],-0.096
same,glycan array binding signal (z-score),[10],-0.094
same,glycan array binding signal (z-score),[11],-0.114
same,glycan array binding signal (z-score),[12],-0.14
same,glycan array binding signal (z-score),[13],-0.166
same,glycan array binding signal (z-score),[14],0.005
same,glycan array binding signal (z-score),[15],-0.146
same,glycan array binding signal (z-score),[16],-0.132
same,glycan array binding signal (z-score),[17],-0.131
same,glycan array binding signal (z-score),[18],-0.129
same,glycan array binding signal (z-score),[19],-0.112
same,glycan array binding signal (z-score),[20],-0.14
same,glycan array binding signal (z-score),[21],-0.14
same,glycan array binding signal (z-score),[22],-0.117
same,glycan array binding signal (z-score),[23],3.53
same,glycan array binding signal (z-score),[24],7.75
same,glycan array binding signal (z-score),[25],1.63
same,glycan array binding signal (z-score),[26],12.7
same,glycan array binding signal (z-score),[27],2.82
same,glycan array binding signal (z-score),[28],5.4
same,glycan array binding signal (z-score),[29],9.9
same,glycan array binding signal (z-score),[30],8.33
same,glycan array binding signal (z-score),[31],1.34
same,glycan array binding signal (z-score),[32],-0.119
same,glycan array binding signal (z-score),[33],-0.074
same,glycan array binding signal (z-score),[34],-0.115
same,glycan array binding signal (z-score),[35],-0.09
same,glycan array binding signal (z-score),[36],-0.14
same,glycan array binding signal (z-score),[37],-0.156
same,glycan array binding signal (z-score),[38],-0.128
same,glycan array binding signal (z-score),[39],-0.142
same,glycan array binding signal (z-score),[40],-0.108
same,glycan array binding signal (z-score),[41],-0.134
same,glycan array binding signal (z-score),[42],-0.113
